Screening data (PubChem BioAssay)
KB-3-1 tox – KB-3-1 parental cell cytotoxicity; KB-3-1 viability, CellTiter-Glo ATP luminescence, 72 h; 400,000 compounds, 1.4% hits; Potency, µM (series often up to 46.1 µM), actives largely listed as cytotoxic; also: nearly all actives have a fitted effect of over 60% in size
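Cytotoxicity measured as CellTiter-Glo luminescence after 72 h at 37 C. Compound titrations were pinned onto drug-naive KB-3-1 parental adenocarcinoma cells grown in DMEM with 10% FBS, and normalized data fitted to concentration-response curves.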
KB-V1 cytotox – KB-V1 MDR subline cytotoxicity; KB-V1 MDR cells viability, CellTiter-Glo, 72 h; Potency, µM (doses to about 46.1 µM), most hits filed as cytotoxic; 400,000 compounds, 3.4% hits; also: nearly all actives have a fitted effect of over 60% in size
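KB-V1, DMEM (no phenol red) + 10% FBS; cpd pin-transferred, titration series; 72 h, 37 degrees C; CellTiter-Glo, luminescence. Data normalized, curve-fit.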
A549 viability – counter-screen for Nrf2 inhibitors: cytotoxicity in A549 cells. A549 ARE-Fluc cells, CellTiter-Fluor viability, 18-24 h. AID 504648. 390,000 compounds, 0.16% hits. Potency, µM (top dose mostly 46 µM), actives largely listed as inhibitors
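A549 ARE_Fluc cells in 5% FBS OPTI-MEM were exposed to compounds in concentration-response for 18-24 h at 37 deg C. Viability was read by CellTiter-Fluor fluorescence (Ex 405/Em 525) after 30 min, before the luciferase read.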
Giardia killer – kills Giardia lamblia; Giardia lamblia trophozoite viability; AID 540267; 340,000 compounds, 0.15% hits; activity change, % at 7.66 µM, hits read low; in the data active = activity change below about -80%; inconclusive = between about -30% and that limit;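 also: parasites exposed to compound for two days anaerobically before the ATP read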
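Compounds were tested on trophozoites seeded at 100 cells/well and held 48 hrs at 37 deg C anaerobically. An ATP-based luminescent kit measured the remaining live cells.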
PI4K2A block – PI4K2A (human) kinase inhibition; purified PI4K2A, ADP-Glo luminescence, 1 h; active compounds read low; activity change, negative = inhibition, % at 76.9 µM; Q9BTU6; 420,000 compounds, 0.13% hits; in the data active = activity change below about -50%; inconclusive = mostly about -30% to -49%
Target sequence (Q9BTU6 whole entry, looked up): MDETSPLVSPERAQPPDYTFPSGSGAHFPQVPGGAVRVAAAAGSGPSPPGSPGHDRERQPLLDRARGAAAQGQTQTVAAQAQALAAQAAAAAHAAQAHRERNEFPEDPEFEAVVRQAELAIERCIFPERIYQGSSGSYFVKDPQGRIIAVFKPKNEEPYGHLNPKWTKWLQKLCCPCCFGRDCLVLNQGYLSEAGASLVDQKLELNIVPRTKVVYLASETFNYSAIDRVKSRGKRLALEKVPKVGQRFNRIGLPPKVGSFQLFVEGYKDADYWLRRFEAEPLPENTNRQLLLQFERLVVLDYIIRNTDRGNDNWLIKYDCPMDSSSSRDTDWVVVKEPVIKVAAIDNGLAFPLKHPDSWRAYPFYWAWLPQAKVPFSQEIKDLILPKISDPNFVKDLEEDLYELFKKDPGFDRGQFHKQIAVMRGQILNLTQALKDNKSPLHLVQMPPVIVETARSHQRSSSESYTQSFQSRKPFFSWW
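ADP-Glo luminescence measured ADP generated by PI4K2A enzyme (4 ug/mL before mixing) with 1.2 mM PI substrate (pre-mix) and 300 microM ATP (pre-mix). Tris pH7.5 buffer with MgCl2, Triton X-100; 1 h reaction at ambient temperature.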
Nrf2 block – inhibitors of Nrf2 signaling. A549 ARE-Fluc reporter, luciferase luminescence, 18-24 h. Potency, µM (highest dose often 46 µM), actives largely listed as inhibitors. 360,000 compounds, 2.1% hits. AID 504444; also: nearly all actives have a fitted effect of over 60% in size
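Two sequential reads on A549 ARE_Fluc cells exposed to compound for 18-24 h: a CellTiter-Fluor fluorescence read for viability, then a luciferase luminescence read for Nrf2/ARE activity.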
Hits are given with their value; i = inactive; ? = inconclusive; nt = not tested or not shown; ! = not active in a repeat; [ ] = dose if it differs, or a comment. Sampled rows, rich in hits. Any-hit rate of the full collection: about 5.7%. Unless noted, calls follow the shape of the dose curve; as a rule, active = well fitted curve in the direction sought with a large enough effect; inconclusive = small, poorly fitted or top-dose-only effect, or another doubt; inactive = no such curve, though single readings can be large; an effect the other way counts as inactive or inconclusive.

SMILES	KB-3-1 tox	KB-V1 cytotox	A549 viability	Giardia killer	PI4K2A block	Nrf2 block
O=C(NC(c1ccccc1)c1ccccc1)C1(c2cccs2)CCOCC1	i	5.2µM	i	i	i	i
CC1(C)C=Cc2ccc(O)c(C(=O)/C=C/c3ccccc3)c2O1	nt	nt	nt	nt	i	nt
CNc1ccccc1/C(O)=C(\C#N)C(=O)NCc1cccc2ccccc12	nt	nt	nt	nt	i	nt
CCS(=O)(=O)c1ncc(Cl)c(C(=O)N(Cc2ccccc2)Cc2ccco2)n1	nt	nt	16.4µM	nt	i	23.1µM
Cc1nc2cc(NS(=O)(=O)c3c(C)c(C)cc(C)c3C)ccc2s1	13µM	11µM	?	i	i	11µM
COc1cc2cc3c(N)c(C(=O)NCc4ccco4)sc3nc2cc1OC	i	?	i	i	i	nt
O=C(NCc1ccccc1)C(c1ccccc1)N(Cc1ccc2c(c1)OCO2)C(=O)Cc1cccs1 (stereo not given)	i	13µM	i	i	i	?
CCNc1nc(Oc2ccc(C#N)cc2)cc(C(F)(F)F)n1	18.4µM	3.26µM	i	i	i	?
Cc1ccc(C)c(NC(=O)c2ccc(CN3CC(=O)N4CCCCC4C3=O)cc2)c1 (stereo not given)	nt	nt	i	nt	i	i
COc1ccc(NC(=O)c2ccco2)cc1NC(=O)C(C)(C)Oc1ccc(Cl)cc1	i	i	i	nt	i	21µM
O=C(OC12CCCN(C1)/C(=C/c1cccc(Cl)c1)C2)c1cccc(F)c1 (stereo not given)	nt	nt	nt	nt	i	nt
CCn1nnc(NC(=O)COc2cc(C)ccc2C(C)C)n1	i	14.6µM	i	i	i	nt
CCSc1nnc(NC(=O)C(CC)(C(F)(F)F)C(F)(F)F)s1	i	?	?	i	i	14.6µM
CCC(/C=C1\Sc2ccc(OC)cc2N1CCO)=C\c1sc2ccc(OC)cc2[n+]1CCO	2.91µM	i	20.6µM	i	i	?
C/C(C=NNC(=O)CSc1nnc(-c2ccccc2)n1-c1ccc(C)cc1)=C\c1ccco1	nt	nt	nt	nt	i	nt
Cc1ccc(C)c(NC(=O)COC(=O)c2cccc3c2C(=O)c2ccccc2C3=O)c1	?	14.6µM	i	i	i	13µM
Cc1ccc(Nc2nc(C(=O)NCC3CCCO3)cs2)cc1 (stereo not given)	i	?	i	i	i	i
Nc1nc(Nc2ccccc2)nc(NCc2ccccc2)c1[N+](=O)[O-]	?	?	?	i	i	23.1µM
O=C(c1cc2ccccc2o1)N1CCN(CCOc2ccccc2)CC1	i	i	i	i	i	i
COC(=O)C1CN(Cc2ccccc2)CCS(=O)(=O)N1Cc1cn(Cc2ccccc2Br)nn1 (stereo not given)	nt	nt	nt	nt	i	nt
Cc1onc(-c2ccccc2Cl)c1C(=O)OCC(=O)N1CCN(c2ccccc2)CC1	i	8.2µM	i	i	i	i
Cc1nc(SCC(N)=O)[nH]c(=O)c1C	nt	nt	nt	nt	i	nt
CCOC(=O)[C@@]12CN(C(=O)OC(C)(C)C)CC=C1N(Cc1ccc(OC)cc1)C(=O)[C@H]2CC(=O)NCCc1ccccc1OC	nt	nt	nt	nt	i	nt
OC(C1=C/C(=C\c2ccncc2)c2ccccc21)c1ccncc1 (stereo not given)	?	16µM	nt	nt	nt	nt
COc1ccc(NC(=O)CSCC(=O)N(C)Cc2ccc3c(c2)OCCO3)cc1	i	14.6µM	i	i	i	i
SMILES	KB-3-1 tox	KB-V1 cytotox	A549 viability	Giardia killer	PI4K2A block	Nrf2 block
CCOc1cc(C#N)c(NC(=O)c2ccco2)cc1OCC	6.5µM	?	i	i	i	i
O=C1c2cccc(OCC(=O)N3CCCc4ccccc43)c2CCN1Cc1cccnc1	?	3.66µM	i	i	i	i
CCCC1CCC2(CC1)CCC2OC(=S)NCc1cccc(F)c1 (stereo not given)	nt	nt	nt	nt	i	nt
O=C(CCNS(=O)(=O)c1ccccc1Cl)N1CCN(c2ccccn2)CC1	?	16µM	i	i	i	i
O=C(Cn1cnc2c(cnn2-c2ccccc2)c1=O)N1CCOCC1	?	i	i	i	i	i
CC1=Nc2cc(C(=O)NCCCOC(C)C)ccc2Sc2ccccc21	?	?	i	i	i	i
Cc1ccc2nc(N(Cc3cccnc3)C(=O)c3ccco3)sc2c1	nt	nt	i	nt	i	nt
CCCCCCCCN1C(=O)[C@@H](CC(=O)NCCCOCCCC)C[C@@]2(C(=O)OC)C1=C[C@H](C(C)C)O[C@@H]2C1CC1	nt	nt	nt	nt	i	nt
O=C(OCC#CCSc1nnc(-c2cccc3ccccc23)o1)c1ccsc1	nt	nt	i	nt	i	?
O=C(NCCc1nc2ccccc2n1CCO)C1CCCCC1	?	i	i	nt	nt	i
O[C@@H](c1cc(C(F)(F)F)nc2c(C(F)(F)F)cccc12)[C@H]1CCCCN1	18µM!	?	i	i	i	i
COC(=O)C1=CN(c2ccc(OC)cc2OC)C(N)=C(C#N)C1c1cccc([N+](=O)[O-])c1 (stereo not given)	2.1µM	2.3µM	nt	nt	i	nt
Cc1c(C(=O)OCCOc2ccccc2)[nH]c2c1C(=O)CCC2	i	12µM	i	i	i	?
N[C@H]1CN(c2c(F)cc3c(=O)c(C(=O)O)cn(C4C[C@@H]4F)c3c2Cl)CC12CC2 (stereo not given in full)	nt	nt	nt	nt	i	nt
CCc1ccc(NC(=O)c2ccnc(C(C)(C)C)c2)cc1	i	21µM	i	i	i	nt
O=C1CCC[C@@H]2Cc3nc4cc5c(cc4cc3[C@@H]3CCN1[C@H]23)OCO5	i	18µM!	i	i	i	i
O=C(Nc1ccc(Oc2cccc(C(F)(F)F)c2)nc1)c1ccccc1	i	i	i	i	i	?
CCOC(=O)C1(Cc2ccccc2)CCN(Cc2ccc(C(F)(F)F)cc2)CC1	nt	nt	nt	nt	i	nt
N/C(=N\c1nnc(-c2ccncc2)s1)Nc1ccc(Cl)c(Cl)c1	i	i	nt	nt	nt	nt
CCC12CN(C(=O)c3ccc(C)cc3)CC(CC)(CN(C(=O)c3ccc(C)cc3)C1)C2=O	i	5.17µM	i	i	i	i
C(=N\Nc1nncc2ccccc12)/c1cccnc1	nt	nt	nt	nt	i	nt
CCCn1c(NC(=O)c2ccccc2)nc(Cc2ccccc2)c1Cc1ccccc1	nt	nt	nt	nt	i	nt
COc1ccc(/C=C/C(=O)N(CC(C)C)CC(C)C)cc1Br	i	20.6µM	?	i	i	?
CCOC(=O)N1CCC(NC(=O)c2c(C)nn(-c3ccc(C)cc3)c2-n2cccc2)CC1	?	7.3µM	i	nt	i	i
O=C(O)c1cc(/C=C/c2ccc(N3CCOCC3)cc2)nc2ccccc12	i	10µM	i	?	i	?
COc1ccc2[nH]c3c(NCCC4=CCCCC4)ncnc3c2c1	3.7µM	9.2µM	?	i	i	?
COc1ccc(N2C3=C(CC4=C2CCCC4=O)C(=O)CCC3)cc1	i	i	i	i	-56.3	?
CCC1CC=CC2C1C(=O)N(Cc1ccccc1)C2c1cccc([N+](=O)[O-])c1 (stereo not given)	nt	nt	?	?	nt	i
O=S1(=O)C=CCN1Cc1cn(Cc2ccccc2)nn1	nt	nt	nt	nt	i	nt
N#CC(C#N)=C(Nc1ccc(F)cc1)SCc1cccc(Br)c1	10µM	9.2µM	?	i	i	4.1µM
